Inconclusive results are not listed. Activity calls are given as the source filed them. Unless noted, the call rests on the fitted dose curve; in most records, active means well fitted curve in the direction sought with a large enough effect in the repeat runs; inconclusive means weak or mixed curves; inactive means no such curve, though single readings can be large; an effect the other way counts as inactive or inconclusive.
Key:
[1] = qHTS assay to identify small molecule agonists of the peroxisome proliferator-activated receptor delta (PPARd) signaling pathway - cell viability counter screen (AID 743211); further: nearly all actives have a fitted effect of over 55% in size
Method in brief: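 Viability was measured as CellTiter-Glo luminescence (30 min, room temperature) in the same wells as the beta-lactamase readout. GeneBLAzer PPARd UAS-bla HEK293H cells received compound after 5 h plating and were incubated 17 h at 37 C.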

[2] = molecular target: Peroxisome proliferator-activated receptor delta (Homo sapiens) (UniProt Q03181); experiment: qHTS assay to identify small molecule agonists of the peroxisome proliferator-activated receptor delta (PPARd) signaling pathway (AID 743212; calls by dose curve)
Sequence of Peroxisome proliferator-activated receptor delta (Homo sapiens) (Q03181 whole entry, looked up): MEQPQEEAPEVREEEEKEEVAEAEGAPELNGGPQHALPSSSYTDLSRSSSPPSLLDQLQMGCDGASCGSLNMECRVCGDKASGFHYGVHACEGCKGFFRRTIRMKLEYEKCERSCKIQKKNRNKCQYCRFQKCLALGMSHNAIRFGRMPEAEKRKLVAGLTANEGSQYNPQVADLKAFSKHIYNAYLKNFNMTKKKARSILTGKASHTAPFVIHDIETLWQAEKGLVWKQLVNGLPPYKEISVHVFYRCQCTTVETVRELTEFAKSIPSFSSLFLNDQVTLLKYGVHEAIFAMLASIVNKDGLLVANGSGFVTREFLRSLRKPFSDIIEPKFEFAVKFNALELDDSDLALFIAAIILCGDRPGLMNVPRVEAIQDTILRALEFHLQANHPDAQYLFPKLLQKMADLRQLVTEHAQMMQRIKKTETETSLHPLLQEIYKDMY
Method in brief: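 Tox21 library screened in GeneBLAzer PPARd UAS-bla HEK293H cells. After compound treatment at 37 C, a FRET-based beta-lactamase substrate was applied for 2 h and fluorescence recorded.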

[3] = molecular target: Peroxisome proliferator-activated receptor delta (Homo sapiens) (UniProt Q03181); experiment: qHTS assay to identify small molecule antagonists of the peroxisome proliferator-activated receptor delta (PPARd) signaling pathway (AID 743215; active means well fitted inhibition curve with a large enough effect in the signal ratio in the repeat runs, not every such curve was filed as active; the % refers to the signal ratio;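 further: cells stimulated with agonist L165041 at 300 nM final during compound exposure; series mostly up to about 62 µM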)
Method in brief: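 Fluorescence from cleaved LiveBLAzer B/G FRET substrate (2 h, room temperature) reports PPARd-driven beta-lactamase in HEK293H UAS-bla cells. Cells had been treated 17 h at 37 C with compound plus 300 nM final L165041.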

[4] = qHTS assay to identify small molecule agonists of the farnesoid-X-receptor (FXR) signaling pathway - cell viability counter screen (AID 743218); further: nearly all actives have a fitted effect of over 45% in size
Method in brief: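 Readout: CellTiter-Glo luminescence, 30 min RT, multiplexed after the FXR-bla FRET reading. HEK 293T FXR-UAS-bla cells received compound 5 h post-plating and were incubated 16 h at 37 C.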

[5] = qHTS assay to identify small molecule antagonists of the farnesoid-X-receptor (FXR) signaling pathway - cell viability counter screen (AID 743221; active means well fitted cell-killing curve with a large enough effect in the repeat runs, not every such curve was filed as active; further: nearly all actives have a fitted effect of over 50% in size)
Method in brief: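 Cytotoxicity counter screen run in the FXR-bla reporter wells: HEK 293T cells exposed to compound with 50 uM (final) chenodeoxycholic acid for 16 h, 37 C, then viability measured by CellTiter-Glo luminescence after 30 min, room temperature.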

[6] = molecular target: Vitamin D3 receptor (Homo sapiens) (UniProt P11473); experiment: qHTS assay to identify small molecule agonists of the vitamin D receptor (VDR) signaling pathway (AID 743222; calls by dose curve)
Sequence of Vitamin D3 receptor (Homo sapiens) (P11473 whole entry, looked up): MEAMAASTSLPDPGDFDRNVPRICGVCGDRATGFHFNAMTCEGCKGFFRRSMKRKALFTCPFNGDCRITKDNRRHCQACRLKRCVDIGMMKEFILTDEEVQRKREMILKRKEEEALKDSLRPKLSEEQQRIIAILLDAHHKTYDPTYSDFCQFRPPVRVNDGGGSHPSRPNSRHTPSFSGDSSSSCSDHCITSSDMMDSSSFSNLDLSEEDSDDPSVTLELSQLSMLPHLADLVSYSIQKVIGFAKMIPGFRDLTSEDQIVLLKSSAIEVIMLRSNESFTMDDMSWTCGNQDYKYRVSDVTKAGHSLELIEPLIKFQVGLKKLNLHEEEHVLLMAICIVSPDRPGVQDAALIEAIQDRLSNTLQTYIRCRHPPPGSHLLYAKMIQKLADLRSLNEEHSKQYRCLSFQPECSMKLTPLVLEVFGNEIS
Method in brief: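 Following 4 h attachment at 37C, VDR-bla cells (2,000 per well) received DMSO-dissolved compounds or controls. After 16 h incubation, LiveBLAzer B/G FRET substrate was added and fluorescence read 2 h later at room temperature.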

[7] = qHTS assay to identify small molecule agonists of the vitamin D receptor (VDR) signaling pathway - cell viability counter screen (AID 743224); further: series mostly up to about 63 µM; nearly all actives have a fitted effect of over 50% in size
Method in brief: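 In parallel with the bla FRET readout, cytotoxicity toward VDR-bla cells after 16 h compound exposure was assessed by CellTiter-Glo, with luminescence recorded after a 30 min room-temperature incubation.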

[8] = qHTS assay to identify small molecule antagonists of the vitamin D receptor (VDR) signaling pathway - cell viability counter screen (AID 743225); further: nearly all actives have a fitted effect of over 50% in size
Method in brief: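 Cytotoxicity counter screen read by CellTiter-Glo luminescence (30 min, room temperature) in the same wells as the VDR-bla antagonist readout. HEK 293T VDR-UAS-bla cells had 16 h at 37C with compound and 3 nM (final) 1-alpha,25-dihydroxyvitamin D3, then 2 h with FRET substrate.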

[9] = qHTS assay to identify small molecule agonists of the NFkB signaling pathway (AID 1159509; active means well fitted curve in the direction sought with a large enough effect in the signal ratio in the repeat runs, not every such curve was filed as active; the % refers to the signal ratio; further: series mostly up to about 61 µM)
Method in brief: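 Agonist activity was read as beta-lactamase-driven FRET change (460 and 530 nm emission, 405 nm excitation) following 1.5 hr substrate loading at room temperature. Beforehand, ME-180 NFkB-bla reporter cells were treated with compounds for 5 hr at 37 C.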

[10] = qHTS assay to identify small molecule agonists of the NFkB signaling pathway - cell viability counter screen (AID 1159515; calls by dose curve; further: series mostly up to about 61 µM; nearly all actives have a fitted effect of over 55% in size)
Method in brief: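 Plate 2,000 NFkB-bla ME-180 cells/well; incubate overnight. Add compounds, 5 hr at 37 C. Add FRET substrate, 1.5 hr RT. Add CellTiter-Glo, 30 min RT; read luminescence.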

[11] = qHTS assay to identify small molecule agonists of the endoplasmic reticulum stress response signaling pathway (AID 1159516; active means well fitted activation curve with a large enough effect in the signal ratio in the repeat runs, not every such curve was filed as active; the % refers to the signal ratio)
Method in brief: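 Beta-lactamase expression from the ER stress response element in HeLa reporter cells is quantified with the LiveBLAzer B/G FRET substrate, read at 405 nm excitation after 2 hr at room temperature, following 5 hr compound treatment at 37 C.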

[12] = qHTS assay to identify small molecule agonists of the endoplasmic reticulum stress response signaling pathway - cell viability counter screen (AID 1159517; calls by dose curve; further: series mostly up to about 61 µM; nearly all actives have a fitted effect of over 50% in size)
Method in brief: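 In parallel with the ESRE reporter read, cytotoxicity was scored by CellTiter-Glo luminescence (30 min, room temperature) on HeLa ESRE-bla cells dosed for 5 hr.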

[13] = qHTS assay to identify small molecule antagonists of the retinoid-related orphan receptor gamma (ROR-gamma) signaling pathway - cell viability counter screen (AID 1159520); further: nearly all actives have a fitted effect of over 50% in size
Method in brief: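 Tet-on ROR gamma CHO cells were given compounds for 2 hr, then doxycycline hyclate at 1 uM final, and incubated 16 hr at 37 C. Viability was measured as ATP content by CellTiter-Glo luminescence.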

[14] = molecular target: Nuclear receptor ROR-gamma (Homo sapiens) (UniProt P51449); experiment: qHTS assay to identify small molecule antagonists of the retinoid-related orphan receptor gamma (ROR-gamma) signaling pathway (AID 1159521)
Method in brief: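 Antagonist read-out: drop in luminescence (ONE-Glo) from an RORE-LUC reporter in CHO cells with doxycycline-inducible ROR-gamma; 2 hr compound pretreatment, 1 uM doxycycline, 16 hr incubation at 37 C.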

[15] = qHTS assay to identify small molecule agonists of the AP-1 signaling pathway - cell viability counter screen (AID 1159525; calls by dose curve; further: nearly all actives have a fitted effect of over 55% in size)
Method in brief: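 Same-well cytotoxicity counter screen of the Tox21 10K library in ME-180 cells. The readout is ATP-dependent luminescence after 5 h compound treatment. Data are normalised to DMSO and tetra n-octyl ammonium bromide controls.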

[16] = qHTS assay to identify small molecule agonists of the AP-1 signaling pathway (AID 1159526; calls by dose curve)
[17] = qHTS assay to identify small molecule antagonists of the peroxisome proliferator-activated receptor delta (PPARd) signaling pathway - cell viability counter screen (AID 743213); further: nearly all actives have a fitted effect of over 50% in size
Method in brief: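 Luminescence from CellTiter-Glo, added after the bla read and incubated 30 min at room temperature, gives viability of HEK293H PPARd-bla cells exposed to compounds for 17 h at 37 C with 300 nM L165041.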

[18] = molecular target: Bile acid receptor (Homo sapiens) (UniProt Q96RI1); experiment: qHTS assay to identify small molecule antagonists of the farnesoid-X-receptor (FXR) signaling pathway (AID 743217; active means well fitted inhibition curve with a large enough effect in the signal ratio in the repeat runs, not every such curve was filed as active; the % refers to the signal ratio)
Sequence of Bile acid receptor (Homo sapiens) (Q96RI1 whole entry, looked up): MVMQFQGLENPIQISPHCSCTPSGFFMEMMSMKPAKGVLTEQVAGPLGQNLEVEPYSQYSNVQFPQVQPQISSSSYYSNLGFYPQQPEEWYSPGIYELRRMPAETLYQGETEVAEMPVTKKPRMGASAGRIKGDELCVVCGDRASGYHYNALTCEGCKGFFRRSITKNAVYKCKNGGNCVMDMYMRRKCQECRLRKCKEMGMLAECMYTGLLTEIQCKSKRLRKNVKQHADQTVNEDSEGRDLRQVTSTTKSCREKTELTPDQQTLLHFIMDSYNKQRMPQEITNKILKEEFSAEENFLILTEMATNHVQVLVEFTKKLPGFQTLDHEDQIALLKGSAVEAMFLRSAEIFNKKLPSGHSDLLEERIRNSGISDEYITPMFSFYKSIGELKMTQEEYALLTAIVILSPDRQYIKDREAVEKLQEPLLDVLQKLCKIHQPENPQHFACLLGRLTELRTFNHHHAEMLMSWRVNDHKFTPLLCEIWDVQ
Method in brief: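 FRET fluorescence after 2 h room-temperature LiveBLAzer loading gives the readout. Prior step: FXR-bla HEK 293T cells, seeded and incubated 5 h, received test compounds plus 50 uM final CDCA for 16 h at 37 °C.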

[19] = molecular target: Bile acid receptor (Homo sapiens) (UniProt Q96RI1); experiment: qHTS assay to identify small molecule agonists of the farnesoid-X-receptor (FXR) signaling pathway (AID 743220; active means well fitted activation curve with a large enough effect in the signal ratio in the repeat runs, not every such curve was filed as active; the % refers to the signal ratio)
Method in brief: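 FXR-UAS-bla HEK 293T cells carrying a UAS-driven beta-lactamase reporter were plated for 5 h at 37C/5% CO2, then exposed to DMSO-dissolved Tox21 10K compounds for 16 h at 37C. A LiveBLAzer B/G FRET substrate was loaded for 2 h at room temperature before fluorescence reading.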

[20] = molecular target: Vitamin D3 receptor (Homo sapiens) (UniProt P11473); experiment: qHTS assay to identify small molecule antagonists of the vitamin D receptor (VDR) signaling pathway (AID 743223; active means well fitted inhibition curve with a large enough effect in the signal ratio in the repeat runs, not every such curve was filed as active; the % refers to the signal ratio)
Method in brief: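 Antagonist mode: compound added to VDR-bla cells alongside agonist 1alpha,25-dihydroxyvitamin D3 (3 nM final), incubation 16 h at 37C. Read-out is LiveBLAzer FRET fluorescence, 2 h at room temperature.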

Measured: Potency

CCCC=O
not listed: [17] | [18] | [19] | [20]
inactive: all other assays above

c1ccc(CCCc2ccccn2)cc1
not listed: [2] | [3] | [20]
inactive: all other assays above

CCCCOCC(C)OCC(C)O (centres undefined)
not listed: [17]
inactive: all other assays above

NC(=O)c1ncn([C@@H]2O[C@H](CO)[C@@H](O)[C@H]2O)c1N
not listed: [2] | [3] | [18] | [19]
inactive: all other assays above

NCCN1CCNC1=O
not listed: [3] | [8] | [17] | [18] | [19]
inactive: all other assays above

OC[C@H]1O[C@@H]2O[C@H]3[C@H](O)[C@@H](O)[C@@H](O[C@H]4[C@H](O)[C@@H](O)[C@@H](O[C@H]5[C@H](O)[C@@H](O)[C@@H](O[C@H]6[C@H](O)[C@@H](O)[C@@H](O[C@H]7[C@H](O)[C@@H](O)[C@@H](O[C@H]8[C@H](O)[C@@H](O)[C@@H](O[C@H]9[C@H](O)[C@@H](O)[C@@H](O[C@H]1[C@H](O)[C@H]2O)O[C@@H]9CO)O[C@@H]8CO)O[C@@H]7CO)O[C@@H]6CO)O[C@@H]5CO)O[C@@H]4CO)O[C@@H]3CO
not listed: [2] | [3] | [18] | [19]
inactive: all other assays above

CCO[Si](C)(OCC)OCC
not listed: [4] | [17] | [18] | [19]
inactive: all other assays above

CO[Si](OC)(OC)OC
not listed: [1] | [18] | [19]
inactive: all other assays above

CCOC(=O)[C@H](CCc1ccccc1)N[C@@H](C)C(=O)N1CCC[C@H]1C(=O)O
not listed: [1] | [17] | [19] | [20]
inactive: all other assays above

CC(C)CCOC(=O)CC(C)C
not listed: [1] | [3] | [20]
inactive: all other assays above

CCCCCCOC(=O)CC(CC(=O)OCCCCCC)(OC(=O)CCC)C(=O)OCCCCCC
not listed: [1] | [3] | [7] | [8] | [18] | [19] | [20]
inactive: all other assays above

O=S(=O)(O)c1ccccc1O
not listed: [1] | [2] | [6] | [18] | [19] | [20]
inactive: all other assays above

O=C1C(CCS(=O)c2ccccc2)C(=O)N(c2ccccc2)N1c1ccccc1 (centres undefined)
not listed: [1] | [6] | [7] | [8] | [18] | [19] | [20]
inactive: all other assays above

CO
not listed: [2] | [3] | [4] | [18] | [19] | [20]
inactive: all other assays above

Source: PubChem BioAssay (Tox21)
